Experimental data reported in publication PMC5540273 (PLoS ONE, 2017).

system: QSK; conditions: concentration: 1 μM, replicates: in singlicate; n = 1
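Note: KINOMEscan kinase panel screen.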

Compared with `COc1ccc(Nc2ncc(C#N)c(Nc3ccccc3C(N)=O)n2)cc1N1CCN(C)CC1.Cl` [GSK1558669], `CC(C)Oc1ccc2c(-c3ccnc(Nc4ccc(N5CCN(C)CC5)cc4)n3)cnn2n1` [GW696155] is lower in “%Inh” value: 94.7% for the first, 23% for the second.

Compared with `O=C(Nc1cccc(-c2nn3ncccc3c2-c2ccnc(Nc3cccc(C(F)(F)F)c3)n2)c1)c1c(F)cccc1F` [GSK299495], `Fc1ccc(-c2nn3c(OCC(F)(F)F)cccc3c2-c2ccncc2)cc1` [GW514784] is lower in “%Inh” value: 9% for the first, 0% for the second.

First: Cc1cccc(-c2nc(Nc3ccc4ncsc4c3)c3ccccc3n2)n1 [GW867588]
Second: c1ccc(-c2n[nH]cc2-c2ccnc3ccccc23)nc1 [GW271431]
The “%Inh” value of the first is higher: 11% for the first, 0% for the second.

`Cl.Nc1ncnc2occ(-c3ccc(NC(=O)Nc4cc(C(F)(F)F)ccc4F)cc3)c12` [SB-707548] and `COC(=O)Nc1nc2cc(Oc3ccc(NC(=O)Nc4cc(F)ccc4F)cc3)ccc2[nH]1.Cl` [GW701424] are the same in “%Inh” value: 0% for the first, 0% for the second.

`C[C@@H](Oc1cc(-n2cnc3ccc(NC(=O)NC(C)(C)C)cc32)sc1C(N)=O)c1ccccc1Cl` [GSK346294] and `COc1ccc(COc2cc(-n3cnc4ccccc43)sc2C(N)=O)cc1` [GSK1024304] are the same in “%Inh” value: 0% for the first, 0% for the second.

First: c1ccc(-c2cc(-c3c[nH]nc3-c3ccccn3)ccn2)cc1 [GW576604]
Second: N#Cc1ccc(-c2cc(-c3c[nH]nc3-c3ccccn3)ccn2)cc1 [GW693028]
The “%Inh” value of the first is lower: 0% for the first, 12% for the second.

Going from `Cc1nnc(-c2ccc3occ(-c4ccc(C(C)O)cc4)c3c2)o1` (centres unmarked) to `Cc1ccc(NC(=O)c2ccnc(N3CCN(C)CC3)c2)cc1-c1ccc(C(=O)NCC2CC2)cc1` [GW775604], the “%Inh” value falls from 5% to 0%.

Compared with `NS(=O)(=O)c1cccc(-c2ccc3ncc(N4CCOCC4)nc3c2)c1` [GSK1535721], `O=c1cc(N2CCOCC2)nc2n(Cc3cccc4ccccc34)ccn12` [GSK2333389] is higher in “%Inh” value: 0% for the first, 7% for the second.

`Cl.Cl.Cl.Fc1ccc(-c2ncn(C3CCNCC3)c2-c2ccnc(Nc3ccccc3)n2)cc1` [SB-238039] and `Nc1nccc(-c2c(-c3ccc(F)cc3)ncn2C2CCN(CC(F)(F)F)CC2)n1` [SB-236560] are the same in “%Inh” value: 0% for the first, 0% for the second.

`Fc1ccc(-c2ncn(CCCN3CCOCC3)c2-c2ccccn2)cc1` [SB-211742] and `Fc1ccc(-c2ncn(CCCN3CCOCC3)c2-c2cccnc2)cc1` [SB-211743] are the same in “%Inh” value: 0% for the first, 0% for the second.

`CN(C1=C(c2ccccc2)C(=O)NC1=O)c1ccccc1` [SB-334860] and `CCc1nc(-c2cccc(C)c2)c(-c2ccnc(NCc3ccccc3)c2)s1` are the same in “%Inh” value: 0% for the first, 0% for the second.

`O=C(NCCNc1ccnc(Nc2ccc(F)cc2)n1)Nc1ccccc1F` [GSK1379880] and `O=C(NCCNc1ccnc(Nc2ccc(F)cc2)n1)c1cc2ccccc2s1` [GSK1379874] are the same in “%Inh” value: 0% for the first, 0% for the second.

Compared with `O=c1cc(N2CCOCC2)nc2n(Cc3cccc(F)c3)ccn12` [GSK2297430], `Cc1cccc(Cn2ccn3c(=O)cc(N4CCOCC4)nc23)c1` [GSK2297542] is higher in “%Inh” value: 0% for the first, 11% for the second.

`CC(C)(C)n1cnc2c(N)ncnc21` [SKF-97359] and `Cn1ccc2ncnc(Oc3ccc(NC(=O)Nc4ccncc4)c(Cl)c3)c21` are the same in “%Inh” value: 0% for the first, 0% for the second.

Compared with `O=c1cc(N2CCOCC2)nc2n(Cc3cccc(C(F)(F)F)c3)ccn12` [GSK2297543], `COc1ccc(S(=O)(=O)NC2CCN(c3cc(C)nc(Nc4cccc(C#N)c4)n3)CC2)cc1.O=C(O)C(F)(F)F` [GSK1653539] is higher in “%Inh” value: 3% for the first, 6% for the second.

`Cc1ccc(C(=O)NCC(N)=O)cc1-n1c(C)cc(OCc2ccc(F)cc2F)c(Br)c1=O` and `O=C(NOCC1CC1)c1ccc(F)c(F)c1Nc1ccc(I)cc1Cl` are the same in “%Inh” value: 0% for the first, 0% for the second.

First: O=C(Nc1n[nH]c2cc(-c3cccc(F)c3)ccc12)C1CC1 [SB-735464]
Second: COc1ccc(Nc2nccc(N3CCC(NC(=O)Nc4cccc(C(C)=O)c4)C3)n2)cc1 (centres unmarked) [GSK1379731]
The “%Inh” value of the first is higher: 28% for the first, 0% for the second.

First: NCC(NC(=O)c1cc(-c2cn[nH]c2)c(-c2ccnc3[nH]ccc23)s1)c1ccccc1.O=C(O)C(F)(F)F.O=C(O)C(F)(F)F (centres unmarked) [GSK1325775]
Second: Cc1c2ccc(N(C)c3ccnc(Nc4cccc(S(N)(=O)=O)c4)n3)cc2nn1Cc1ccccc1.Cl.Cl [GW787226]
The “%Inh” value of the first is higher: 9% for the first, 0% for the second.

system: RAF1; conditions: concentration: 1 μM, replicates: in singlicate; n = 1

First: COc1ccc(Nc2ncc(C#N)c(Nc3ccccc3C(N)=O)n2)cc1N1CCN(C)CC1.Cl [GSK1558669]
Second: CC(C)Oc1ccc2c(-c3ccnc(Nc4ccc(N5CCN(C)CC5)cc4)n3)cnn2n1 [GW696155]
The “%Inh” value of the first is higher: 32% for the first, 0% for the second.

First: O=C(Nc1cccc(-c2nn3ncccc3c2-c2ccnc(Nc3cccc(C(F)(F)F)c3)n2)c1)c1c(F)cccc1F [GSK299495]
Second: Fc1ccc(-c2nn3c(OCC(F)(F)F)cccc3c2-c2ccncc2)cc1 [GW514784]
The “%Inh” value of the first is higher: 86% for the first, 8% for the second.

Compared with `Cc1cccc(-c2nc(Nc3ccc4ncsc4c3)c3ccccc3n2)n1` [GW867588], `c1ccc(-c2n[nH]cc2-c2ccnc3ccccc23)nc1` [GW271431] is higher in “%Inh” value: 0% for the first, 2% for the second.

Going from `Cl.Nc1ncnc2occ(-c3ccc(NC(=O)Nc4cc(C(F)(F)F)ccc4F)cc3)c12` [SB-707548] to `COC(=O)Nc1nc2cc(Oc3ccc(NC(=O)Nc4cc(F)ccc4F)cc3)ccc2[nH]1.Cl` [GW701424], the “%Inh” value rises from 78% to 89%.

Going from `C[C@@H](Oc1cc(-n2cnc3ccc(NC(=O)NC(C)(C)C)cc32)sc1C(N)=O)c1ccccc1Cl` [GSK346294] to `COc1ccc(COc2cc(-n3cnc4ccccc43)sc2C(N)=O)cc1` [GSK1024304], the “%Inh” value rises from 0% to 4%.

Going from `c1ccc(-c2cc(-c3c[nH]nc3-c3ccccn3)ccn2)cc1` [GW576604] to `N#Cc1ccc(-c2cc(-c3c[nH]nc3-c3ccccn3)ccn2)cc1` [GW693028], the “%Inh” value falls from 4% to 1%.

Compared with `Cc1nnc(-c2ccc3occ(-c4ccc(C(C)O)cc4)c3c2)o1` (centres unmarked), `Cc1ccc(NC(=O)c2ccnc(N3CCN(C)CC3)c2)cc1-c1ccc(C(=O)NCC2CC2)cc1` [GW775604] is lower in “%Inh” value: 100% for the first, 10% for the second.

Going from `NS(=O)(=O)c1cccc(-c2ccc3ncc(N4CCOCC4)nc3c2)c1` [GSK1535721] to `O=c1cc(N2CCOCC2)nc2n(Cc3cccc4ccccc34)ccn12` [GSK2333389], the “%Inh” value falls from 5% to 0%.

First: Fc1ccc(-c2ncn(CCCN3CCOCC3)c2-c2ccccn2)cc1 [SB-211742]
Second: Fc1ccc(-c2ncn(CCCN3CCOCC3)c2-c2cccnc2)cc1 [SB-211743]
The “%Inh” value of the first is higher: 29% for the first, 9% for the second.

Going from `CN(C1=C(c2ccccc2)C(=O)NC1=O)c1ccccc1` [SB-334860] to `CCc1nc(-c2cccc(C)c2)c(-c2ccnc(NCc3ccccc3)c2)s1`, the “%Inh” value rises from 18% to 24%.

First: O=C(NCCNc1ccnc(Nc2ccc(F)cc2)n1)Nc1ccccc1F [GSK1379880]
Second: O=C(NCCNc1ccnc(Nc2ccc(F)cc2)n1)c1cc2ccccc2s1 [GSK1379874]
The “%Inh” value of the first is higher: 22% for the first, 10% for the second.

Going from `O=c1cc(N2CCOCC2)nc2n(Cc3cccc(F)c3)ccn12` [GSK2297430] to `Cc1cccc(Cn2ccn3c(=O)cc(N4CCOCC4)nc23)c1` [GSK2297542], the “%Inh” value rises from 0% to 7%.

Compared with `CC(C)(C)n1cnc2c(N)ncnc21` [SKF-97359], `Cn1ccc2ncnc(Oc3ccc(NC(=O)Nc4ccncc4)c(Cl)c3)c21` is lower in “%Inh” value: 15% for the first, 12% for the second.

Compared with `O=c1cc(N2CCOCC2)nc2n(Cc3cccc(C(F)(F)F)c3)ccn12` [GSK2297543], `COc1ccc(S(=O)(=O)NC2CCN(c3cc(C)nc(Nc4cccc(C#N)c4)n3)CC2)cc1.O=C(O)C(F)(F)F` [GSK1653539] is lower in “%Inh” value: 5% for the first, 0% for the second.

Compared with `Cc1ccc(C(=O)NCC(N)=O)cc1-n1c(C)cc(OCc2ccc(F)cc2F)c(Br)c1=O`, `O=C(NOCC1CC1)c1ccc(F)c(F)c1Nc1ccc(I)cc1Cl` is lower in “%Inh” value: 37% for the first, 0% for the second.

Compared with `O=C(Nc1n[nH]c2cc(-c3cccc(F)c3)ccc12)C1CC1` [SB-735464], `Nc1nccc(-c2c(-c3ccc(F)cc3)ncn2C2CCN(CC(F)(F)F)CC2)n1` [SB-236560] is lower in “%Inh” value: 15% for the first, 0% for the second.

Going from `COc1ccc(Nc2nccc(N3CCC(NC(=O)Nc4cccc(C(C)=O)c4)C3)n2)cc1` (centres unmarked) [GSK1379731] to `Cc1c2ccc(N(C)c3ccnc(Nc4cccc(S(N)(=O)=O)c4)n3)cc2nn1Cc1ccccc1.Cl.Cl` [GW787226], the “%Inh” value rises from 0% to 94.5%.

In the case of `NCC(NC(=O)c1cc(-c2cn[nH]c2)c(-c2ccnc3[nH]ccc23)s1)c1ccccc1.O=C(O)C(F)(F)F.O=C(O)C(F)(F)F` (centres unmarked) [GSK1325775], the “%Inh” value is reported as 0%.
